For 13 compounds, Potency results are on record in PubChem BioAssay (Tox21).

Several values for one entry are separate records, joined by “and”; a condition that tells them apart may be missing. Identical values can stand only once. Records with an inconclusive call do not appear. Where a structure was tested more than once in an assay, its records may differ in their call. Activity calls are given as the source filed them. Unless noted, the call rests on the fitted dose curve.

Experiment [1] is described as follows: Nuclear factor erythroid 2-related factor 2/antioxidant responsive element (Nrf2/ARE) small molecule agonists: luciferase reporter gene qHTS assay in human keratinocytes (AID 1919969). Further: nearly all actives have a fitted effect of over 35% in size.
The nature of experiment [2]: p53 small molecule agonists, cell-based qHTS assay with human liver microsomes (AID 1963577). An outline of the steps: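 Compounds act here after metabolic activation: human liver microsomes and NADPH, both at 0.5 mg/mL final, were co-added to p53RE-bla cells. Incubation ran 16 h at 37 C, followed by LiveBLAzer detection.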
Experiment [3] in a line: p53 small molecule agonists, cell-based qHTS assay with rat liver microsomes (AID 1963578). Put shortly:
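Read-out is beta-lactamase reporter fluorescence (LiveBLAzer, 2 h, room temperature, dark) in p53RE-bla cells treated 16 h at 37 C with compound, rat liver microsomes and NADPH, both 0.5 mg/mL final.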

A short description of experiment [4]: p53 small molecule agonists, cell-based qHTS assay with human liver microsomes: qHTS cell viability counter screen (AID 1963579). Further: nearly all actives have a fitted effect of over 45% in size. Further: potency means the concentration at half of the fitted maximal effect. An outline of the steps: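 Cells carrying the p53 response-element beta-lactamase reporter are treated for 16 h at 37 C with test compounds in the presence of human liver microsomes and NADPH (both 0.5 mg/mL final); ATP-based CellTiter-Glo luminescence then reports viability.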

The nature of experiment [5]: p53 small molecule agonists, cell-based qHTS assay with rat liver microsomes: qHTS cell viability counter screen (AID 1963580). Further: nearly all actives have a fitted effect of over 45% in size. Put shortly:
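Viability is assessed in parallel with the p53 reporter read: HCT-116 p53RE-bla cells receive compounds plus rat microsomes and NADPH (0.5 mg/mL final apiece), incubate 16 h at 37 C, and then CellTiter-Glo luminescence is recorded.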

Experiment [6] is described as follows: p53 small molecule agonists, cell-based qHTS assay: qHTS cell viability counter screen (AID 1963581). Further: nearly all actives have a fitted effect of over 45% in size. Put shortly: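 Following 5 h attachment, HCT-116 p53RE-bla cells took up compound for 16 h at 37 C; the reporter was read with B/G FRET substrate (2 h RT), and viability then via CellTiter-Glo ATP luminescence.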
Experiment [7] is described as follows: p53 small molecule agonists, cell-based qHTS assay (AID 1963582; active means well fitted activation curve with a large enough effect in the signal ratio in the repeat runs, not every such curve was filed as active; the % refers to the signal ratio). An outline of the steps:
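In this cell-based concentration-response screen, a p53 response element drives beta-lactamase; cells received DMSO-borne compounds after 5 h culture and were incubated a further 16 h before FRET substrate development.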

Experiment [8] concerns the target Gonadotropin-releasing hormone receptor (Homo sapiens) (UniProt P30968). In words: Human gonadotropin-releasing hormone receptor (GnRHR) small molecule agonists, calcium flux assay in GnRHR-HEK293 cells (AID 1920063). Further: nearly all actives have a fitted effect of over 35% in size. An outline of the steps:
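We seeded human GnRHR-expressing HEK293 cells for 18 hours, loaded them with calcium dye for an hour at 37 C, added test compounds, and recorded fluorescence intensity kinetically for three minutes.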

Experiment [9] deals with KiSS-1 receptor (Homo sapiens) (UniProt Q969F8). The experiment is described as follows: Human kisspeptin (KISS1R) small molecule agonists, calcium flux assay in KISS1R-HEK293 cells (AID 1920064; active means well fitted activation curve with a large enough effect in the repeat runs). Put shortly:
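Kinetic calcium assay, 1 s sampling over 3 min at Ex/Em 480/540, in HEK293 cells engineered with human KISS1R; compounds delivered in DMSO after 1 h dye loading.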

Experiment [10] in a line: G protein-coupled receptor (GPCR) small molecule agonists, calcium flux assay: HEK293 wild type cell line counter screen (AID 1920065). An outline of the steps: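 Calcium-sensitive dye, loaded 1 h at 37 C into cells cultured 18 h, reports compound-evoked calcium release as fluorescence (Ex/Em 480/540), measured over 3 min. Agonist mode; 15-point titrations, triplicate.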

Experiment [11] addresses 5-hydroxytryptamine receptor 2A (Homo sapiens) (UniProt P28223). In words: 5-hydroxytryptamine receptor 2A (HTR2A) small molecule antagonists, cell-based qHTS assay (AID 1963586). Further: nearly all actives have a fitted effect of over 45% in size. Further: potency means the concentration at half of the fitted maximal effect. Put shortly: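 Antagonist-mode intracellular calcium assay: DOI (4 nM) added after 5 min compound pre-incubation at room temperature to dye-loaded HTR2A-CHO cells. Fluorescence followed for 3 min, sampled every second.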

The target is the same in experiment [12]. In words: 5-hydroxytryptamine receptor 2A (HTR2A) small molecule agonists, cell-based qHTS assay (AID 1963587). Further: nearly all actives have a fitted effect of over 30% in size. Put shortly: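 CHO cells stably expressing human HTR2A, plated 18 h, loaded with calcium dye 1 h at 37 C. Agonist mode: compounds added and intracellular calcium fluorescence recorded kinetically for 2 min at 1 sec intervals.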
Experiment [13] concerns the target Muscarinic acetylcholine receptor M1 (Homo sapiens) (UniProt P11229). In words: Cholinergic receptor muscarinic 1 (CHRM1) small molecule antagonists, cell-based qHTS assay (AID 1963588). Further: nearly all actives have a fitted effect of over 40% in size. Put shortly:
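CHRM1-CHO calcium-flux assay, antagonist mode. Cells were seeded 18 h, dye-loaded 1 h at 37 C and given compound for 5 min at RT, then acetylcholine was added at 50nM. FDSS fluorescence was read 3 min; 15 concentrations, three runs.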

Experiment [14] has the same target. In words: Cholinergic receptor muscarinic 1 (CHRM1) small molecule agonists, cell-based qHTS assay (AID 1963589). Further: nearly all actives have a fitted effect of over 35% in size. An outline of the steps:
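Measures agonist-induced intracellular calcium rise. Stable human CHRM1 CHO line, 1 h dye load at 37 C, compounds from DMSO, kinetic fluorescence read.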

A short description of experiment [15]: cAMP Responsive Elements (CRE) small molecule agonists, cell-based qHTS assay (AID 1963590). Put shortly: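 A CRE-responsive beta-lactamase reporter in HEK 293T cells was used. Treatment ran 3 h at 37 C; detection used LiveBLAzer B/G FRET substrate for 2 h at room temperature.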
Experiment [16] can be described thus: cAMP Responsive Elements (CRE) small molecule antagonists, cell-based qHTS assay (AID 1963591; active means well fitted inhibition curve with a large enough effect in the signal ratio in the repeat runs, not every such curve was filed as active; the % refers to the signal ratio). An outline of the steps: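 HEK293T cells carrying a CRE-driven beta-lactamase reporter receive compound and NKH477 (0.25 uM final) for 3 h. Fluorescence from LiveBLAzer B/G FRET substrate is read after 2 h at room temperature.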
In experiment [17] the target is Beta-2 adrenergic receptor (Homo sapiens) (UniProt P07550). In words: Adrenergic beta2 receptor (ADRB2) small molecule antagonists, cell-based qHTS assay (AID 1963592). Further: nearly all actives have a fitted effect of over 50% in size. Further: potency means the concentration at half of the fitted maximal effect. An outline of the steps: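 Cells (CHO, stable ADRB2 overexpression) incubated 18-20hr at 37C; compounds added from DMSO; agonist mix (1nM isoproterenol, 100uM IBMX, 25uM Ro-20-1724) added; 0.5hr RT; d2-cAMP and anti-cAMP-cryptate added; 1hr RT; 665/615 nm read.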
Sequence of Beta-2 adrenergic receptor (Homo sapiens) (P07550 whole entry, looked up): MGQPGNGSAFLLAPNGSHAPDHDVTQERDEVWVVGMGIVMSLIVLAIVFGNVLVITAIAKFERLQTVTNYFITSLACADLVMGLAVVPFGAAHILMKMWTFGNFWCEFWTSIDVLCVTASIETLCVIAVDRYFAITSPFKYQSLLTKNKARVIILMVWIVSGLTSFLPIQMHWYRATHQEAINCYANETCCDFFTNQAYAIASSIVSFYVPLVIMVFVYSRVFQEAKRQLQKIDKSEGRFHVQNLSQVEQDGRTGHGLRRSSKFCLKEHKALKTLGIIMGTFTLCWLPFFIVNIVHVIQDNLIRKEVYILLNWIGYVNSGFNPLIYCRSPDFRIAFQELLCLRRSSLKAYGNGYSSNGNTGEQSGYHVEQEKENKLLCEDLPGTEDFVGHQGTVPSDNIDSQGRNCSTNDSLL

For experiment [18] the target is unchanged. The experiment is described as follows: Adrenergic beta2 receptor (ADRB2) small molecule agonists, cell-based qHTS assay (AID 1963593).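 Further: CHO cells stably overexpressing human ADRB2.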 Put shortly:
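CHO cells stably over-expressing ADRB2 were plated overnight at 37C, then dosed with compounds plus a stimulation mix containing 100uM IBMX and 25uM Ro-20-1724 for 0.5hr at room temperature. cAMP was measured by HTRF competition, 1hr.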

Experiment [19] deals with D(2) dopamine receptor (Homo sapiens) (UniProt P14416). The experiment is described as follows: Dopamine D2 receptor (DRD2) small molecule agonists, cell-based qHTS assay (AID 1963594). Further: nearly all actives have a fitted effect of over 35% in size. An outline of the steps: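 HEK293 cells stably expressing human DRD2, pre-treated with PDE inhibitor Ro20-1724 (0.1 mM final) and compound 10 min at room temperature, then stimulated with NKH477 (200nM […]) for 30 min. cAMP read by HTRF (665/620 nm).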
Sequence of D(2) dopamine receptor (Homo sapiens) (P14416 whole entry, looked up): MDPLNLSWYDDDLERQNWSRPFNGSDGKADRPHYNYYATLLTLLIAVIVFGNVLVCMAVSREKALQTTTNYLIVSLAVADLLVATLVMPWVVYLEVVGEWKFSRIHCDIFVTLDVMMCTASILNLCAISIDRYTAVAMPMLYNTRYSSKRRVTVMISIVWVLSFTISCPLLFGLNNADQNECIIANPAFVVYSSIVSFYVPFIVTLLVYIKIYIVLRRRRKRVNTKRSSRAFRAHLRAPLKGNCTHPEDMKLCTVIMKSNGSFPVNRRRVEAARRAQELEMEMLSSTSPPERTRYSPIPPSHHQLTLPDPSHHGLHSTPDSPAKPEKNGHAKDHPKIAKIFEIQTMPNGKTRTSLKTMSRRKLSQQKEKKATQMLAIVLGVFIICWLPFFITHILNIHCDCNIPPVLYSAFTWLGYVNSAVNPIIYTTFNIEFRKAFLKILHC

Experiment [20] has the same target. In words: Dopamine D2 receptor (DRD2) small molecule antagonists, cell-based qHTS assay (AID 1963595; active means well fitted inhibition curve with a large enough effect in the signal ratio in the repeat runs, with a control signal flat; the % refers to the signal ratio). An outline of the steps: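 DRD2-HEK293; 0.1 mM Ro20-1724; cpd 10 min RT; NKH477 200 nM + quinpirole 12 nM, 30 min RT; HTRF cAMP (cAMP-d2/anti-cAMP cryptate), 665/620 nm ratio after 1 h.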

Sequence of KiSS-1 receptor (Homo sapiens) (Q969F8 whole entry, looked up): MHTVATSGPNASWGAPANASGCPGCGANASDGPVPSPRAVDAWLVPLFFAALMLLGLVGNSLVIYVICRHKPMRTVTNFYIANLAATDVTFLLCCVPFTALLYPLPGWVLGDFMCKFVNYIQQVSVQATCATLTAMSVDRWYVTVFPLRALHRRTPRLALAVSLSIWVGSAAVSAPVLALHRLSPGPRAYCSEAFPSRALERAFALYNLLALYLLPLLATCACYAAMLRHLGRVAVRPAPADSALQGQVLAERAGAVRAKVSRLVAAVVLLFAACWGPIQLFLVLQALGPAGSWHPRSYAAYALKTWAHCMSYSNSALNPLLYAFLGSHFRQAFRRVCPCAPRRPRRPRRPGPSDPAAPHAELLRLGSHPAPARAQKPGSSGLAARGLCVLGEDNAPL
Sequence of Muscarinic acetylcholine receptor M1 (Homo sapiens) (P11229 whole entry, looked up): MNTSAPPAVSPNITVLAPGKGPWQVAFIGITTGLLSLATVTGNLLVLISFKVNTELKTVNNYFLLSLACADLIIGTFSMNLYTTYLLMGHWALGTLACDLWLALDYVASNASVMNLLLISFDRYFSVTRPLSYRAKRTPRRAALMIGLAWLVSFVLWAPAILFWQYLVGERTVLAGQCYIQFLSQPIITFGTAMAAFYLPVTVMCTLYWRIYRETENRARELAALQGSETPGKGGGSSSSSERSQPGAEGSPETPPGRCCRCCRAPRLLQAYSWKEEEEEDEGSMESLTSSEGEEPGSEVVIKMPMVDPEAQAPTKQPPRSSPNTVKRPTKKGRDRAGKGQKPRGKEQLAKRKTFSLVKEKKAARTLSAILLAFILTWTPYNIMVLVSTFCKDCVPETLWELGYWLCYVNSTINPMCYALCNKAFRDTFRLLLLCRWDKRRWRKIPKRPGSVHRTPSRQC
Sequence of 5-hydroxytryptamine receptor 2A (Homo sapiens) (P28223 whole entry, looked up): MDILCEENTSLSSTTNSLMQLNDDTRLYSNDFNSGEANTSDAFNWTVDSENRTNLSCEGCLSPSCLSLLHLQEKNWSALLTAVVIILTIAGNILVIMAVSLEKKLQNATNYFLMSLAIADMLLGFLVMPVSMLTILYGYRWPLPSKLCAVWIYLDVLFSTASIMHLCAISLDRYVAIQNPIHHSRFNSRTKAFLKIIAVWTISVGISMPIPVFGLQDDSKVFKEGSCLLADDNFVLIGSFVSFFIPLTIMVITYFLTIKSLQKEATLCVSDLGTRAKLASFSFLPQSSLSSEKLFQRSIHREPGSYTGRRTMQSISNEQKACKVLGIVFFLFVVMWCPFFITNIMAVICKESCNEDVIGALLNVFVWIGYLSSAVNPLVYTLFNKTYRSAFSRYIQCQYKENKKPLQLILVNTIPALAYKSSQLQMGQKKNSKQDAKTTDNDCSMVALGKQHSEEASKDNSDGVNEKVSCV
Sequence of Gonadotropin-releasing hormone receptor (Homo sapiens) (P30968 whole entry, looked up): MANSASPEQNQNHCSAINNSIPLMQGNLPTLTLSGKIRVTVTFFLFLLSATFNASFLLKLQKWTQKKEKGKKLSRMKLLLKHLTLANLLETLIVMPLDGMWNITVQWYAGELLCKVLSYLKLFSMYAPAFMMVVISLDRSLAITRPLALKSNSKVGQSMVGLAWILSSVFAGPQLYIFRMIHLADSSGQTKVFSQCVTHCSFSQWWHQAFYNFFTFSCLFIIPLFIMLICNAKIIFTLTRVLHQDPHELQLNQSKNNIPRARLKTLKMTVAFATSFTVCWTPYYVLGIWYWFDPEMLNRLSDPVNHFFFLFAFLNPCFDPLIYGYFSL

As to `OCC(O)CO`, the Potency result in experiment [1], in experiment [2], in experiment [3], in [4], in experiment [5] and in experiment [6] was “inactive” each time. Also, in experiment [7], the Potency entry was “inactive”.

For the compound `N#CCNCC#N`, the Potency entry in [8], in experiment [9], in experiment [10], in experiment [2], in [3] and in experiment [4] was “inactive” throughout. The Potency result in experiment [5], in experiment [6], in experiment [7], in [11], in [12] and in [13] was “inactive” throughout. Also, the Potency entry in experiment [14], in experiment [15], in [16], in experiment [17], in [18] and in experiment [19] was “inactive” throughout. Also, the Potency entry in experiment [20] is “inactive”.

Consider `NC(=O)OCCCc1ccccc1`, for which the Potency entry in [1], in [8], in experiment [10], in experiment [2], in [3] and in [4] was “inactive” throughout. In addition, the Potency entry in [5], in [6], in experiment [7], in experiment [11], in [12] and in experiment [13] was “inactive” throughout. In addition, the Potency result in experiment [14], in experiment [15], in experiment [16], in experiment [18] and in experiment [20] was “inactive” in each case.

As to `[Cl-].[Cl-].[Cl-].[Fe+3]`, the Potency entry in experiment [8], in [9], in experiment [10], in experiment [4], in [5] and in [6] was “inactive” in each case. Moreover, the Potency entry in [11], in [12], in experiment [13], in [14], in experiment [15] and in [16] was “inactive” each time. In addition, the Potency entry in [17], in experiment [18], in experiment [19] and in experiment [20] was “inactive” in each case.

`C[C@]12CCC(=O)C[C@@H]1CC[C@@H]1[C@@H]2CC[C@]2(C)[C@@H](O)CC[C@@H]12`: the Potency entry in experiment [8], in experiment [9], in [10], in [2], in experiment [3] and in experiment [5] was “inactive” in each case. Also, the Potency entry in experiment [6], in [7], in experiment [19] and in experiment [20] was “inactive” in each case. In addition, the Potency in [4] was 35.9 µM (active) and inactive; in experiment [17], 9.7 µM (active).

For the compound `O=[N+]([O-])c1ccc(Cl)cc1`, the Potency result in experiment [9], in experiment [10], in experiment [3], in [4], in [5] and in experiment [6] was “inactive” each time. Further, the Potency entry in [7], in experiment [11], in experiment [12], in [13], in experiment [14] and in experiment [15] was “inactive” each time. Further, the Potency result in experiment [16], in [17], in experiment [18], in experiment [19] and in [20] was “inactive” each time.

`O=Cc1ccco1`: the Potency entry in experiment [1], in experiment [9], in experiment [2], in [3], in experiment [4] and in experiment [5] was “inactive” each time. Further, the Potency entry in [6], in [7], in [11], in [12], in experiment [13] and in experiment [14] was “inactive” throughout. Further, the Potency entry in experiment [16], in experiment [17], in experiment [19] and in [20] was “inactive” each time.

As to `O=[N+]([O-])O`, the Potency entry in experiment [8], in experiment [9], in [10], in experiment [5], in experiment [6] and in [11] was “inactive” throughout. The Potency entry in experiment [12], in experiment [13], in [14], in experiment [15], in [16] and in experiment [17] was “inactive” each time. Also, the Potency entry in experiment [18], in [19] and in experiment [20] was “inactive” each time.

As to `Sc1ccccc1Cl`, the Potency entry in experiment [1], in [8], in experiment [9], in [2], in experiment [3] and in experiment [4] was “inactive” each time. The Potency entry in experiment [5], in [6], in [11], in experiment [12], in [13] and in [14] was “inactive” throughout. Also, the Potency entry in [15], in experiment [16], in experiment [17], in experiment [18], in experiment [19] and in [20] was “inactive” each time.

In the case of `CCCCCCCCCCCCn1cc[n+](C)c1`, the Potency entry in [1], in experiment [9], in [14], in experiment [15], in experiment [16] and in experiment [17] was “inactive” each time. The Potency result in experiment [18] and in experiment [19] was “inactive” throughout. Further, in [11], the Potency entry was “inactive and 33.7 µM (active)”.

As to `Clc1nc(Cl)nc(Nc2ccccc2Cl)n1`, the Potency entry in experiment [1], in experiment [8], in [10], in experiment [2], in [3] and in experiment [4] was “inactive” throughout. In addition, the Potency entry in experiment [5], in experiment [6], in [7], in [11], in [12] and in experiment [13] was “inactive” each time. Besides, the Potency entry in experiment [14], in experiment [15], in experiment [16], in [17], in [18] and in experiment [19] was “inactive” in each case.

For `O=C(O)CCCOc1ccc(Cl)cc1Cl`, the Potency result in experiment [8], in experiment [9], in [10], in [2], in experiment [3] and in experiment [5] was “inactive” each time. Also, the Potency entry in experiment [6], in experiment [12], in experiment [13], in experiment [14], in [17] and in experiment [18] was “inactive” each time. The Potency result in experiment [19] and in experiment [20] was “inactive” each time. Moreover, in [4], the Potency entry was “inactive and 29.4 µM (active)”.

In the case of `CCCCCCCCC(=O)NCc1ccc(O)c(OC)c1`, the Potency entry in experiment [1], in [8], in [9], in [10], in experiment [4] and in [6] was “inactive” each time. Besides, the Potency entry in experiment [11], in experiment [12], in experiment [13], in experiment [14], in [15] and in experiment [16] was “inactive” in each case. Moreover, the Potency entry in experiment [17], in experiment [18], in experiment [19] and in experiment [20] was “inactive” each time.
